# Source: PubChem BioAssay AID588398 (Broad Institute, 2011)
# Screen size: about 1,200 compounds; about 110 (9.2%) were called active. Another 8% or so got no clear call; they are omitted.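 The calls were made as follows: active = pathway reporter half-maximal dose under half the control reporter's, or control reporter unaffected while pathway reporter is inhibited; inconclusive = either signal flat at 30 to 70% inhibition or poorly fitted; inactive = the rest.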 Not all results are given here. Where a call stands in place of a potency, no number is given. Potency and affinity values are given separately.
# Test: TES1-eGFP NF-kB reporter inhibition versus Tet-On dsRED, dose response, selectivity assay for LMP1 NF-kB inhibitor project, imaging, HEK293T, dual-color eGFP/dsRED, cherry-picks (AID 588398)
# Details: 48 h; HEK293T Tet-On dsRED counter-screen channel, at 19.5 µM (top of the series)
row,SMILES,outcome
1,COc1cc(/C=N/NC(=S)Nc2cccc(C(=O)O)c2)ccc1O,inactive
2,O=C(Nc1ccc(C(=O)N2CCOCC2)cc1)Nc1cccc(C(F)(F)F)c1,inactive
3,O=C(NC1=NCCS1)c1cc2ccccc2o1,inactive
4,COc1cc2c(cc1OC)-c1cc(Nc3ccc4c(c3)OCCO4)nc(=O)n1CC2,inactive
5,COc1ccccc1-n1c(-c2ccccc2)n[nH]c1=S,inactive
6,COc1ccc(/C(CC2OC(=O)c3ccccc32)=N\NC(N)=O)cc1 (centres undefined),inactive
7,COc1ccc(N/N=C/c2c(C(=O)O)ccc3ccccc23)cc1,inactive
8,COc1ccccc1C=NN=Cc1ccccc1O,inactive
9,O=C(Nc1ccc(F)c(F)c1)C1CCCCC1,inactive
10,CCCSc1ccc([C@@H]2[C@H]3C(=O)N(C)C(=O)[C@H]3[C@]3(C(=O)OC)CCCN23)cc1OC,inactive
11,CC[C@]1(C(=O)OC)[C@H]2C(=O)N(Cc3ccccc3)C(=O)[C@H]2[C@H]2CN=C(SCc3ccc(Cl)cc3)N21,inactive
12,COc1ccc(-n2c(C)c(C(C)=O)c3cc(OC(C)=O)ccc32)cc1,inactive
13,COc1ccc(S(=O)(=O)N2CCC(C(=O)NC3CC3)CC2)cc1OC,inactive
14,O=C(C1CCCCC1)N1CCN(c2ccnc3cc(Cl)ccc23)CC1,inactive
15,C[n+]1c2n(c3ccccc31)N=C(c1cc(C(C)(C)C)c(O)c(C(C)(C)C)c1)CS2,inactive
16,CC(=NNc1nc2ccccc2o1)c1ncccn1,inactive
17,CC(=NNc1nc2ccccc2s1)c1ncccn1,inactive
18,Brc1cccc(-c2cnco2)c1,inactive
19,COc1ccc(NC(=O)Cn2nnc(C(=O)NCc3ccccc3)c2N)c(OC)c1,inactive
20,COc1ccccc1NC(=O)C(=O)N/N=C(\C)CC(=O)Nc1ccccc1C(F)(F)F,inactive
21,COC(=O)c1cccc(COC(=O)c2ccccc2NC(=O)c2ccco2)c1,inactive
22,Cn1c(=O)c2c(nc(NCc3ccco3)n2C/C=C/c2ccccc2)n(C)c1=O,inactive
23,O=C(CCS(=O)(=O)c1ccccc1)Nc1nccs1,inactive
24,Oc1c(N=NC(=S)Nc2ccccc2F)c2ccccc2n1Cc1cccc(Cl)c1,inactive
25,CCCCCCNC(=O)O[C@]12C[C@@H](C(=O)OC)[C@@H](C(=O)OC)C[C@@]1(O)CN(S(=O)(=O)c1ccc(C)cc1)C2,inactive
26,CCN1CCN(Cc2ccc(NC(=O)c3ccc(C)c(NC(=O)c4ccno4)c3)cc2C(F)(F)F)CC1,inactive

row,SMILES,outcome
1,Oc1c(N=NC(=S)Nc2ccccc2F)c2ccccc2n1Cc1ccc(F)cc1,inactive
2,CCCN(CC)c1ncnc2[nH]ncc12,inactive
3,Cc1ccccc1-n1nc(C)c2cc(C(=O)NC3CC3)sc21,inactive
4,Cc1ccc(N2C(=O)c3ccccc3C2Nc2cccnc2)nc1 (centres undefined),inactive
5,O=C(c1ccc(C#CC2(O)CCCCC2)cc1)N1CCN(C(c2ccccc2)c2ccccc2)CC1,inactive
6,COc1ccc(C(c2c(C)n(C)n(-c3ccccc3)c2=O)c2c(C)n(C)n(-c3ccccc3)c2=O)c(OC)c1OC,inactive
7,Cc1ccccc1C(=O)NC(=S)Nc1ccc(N2CCN(C(=O)c3ccccc3)CC2)cc1,inactive
8,O=C(N/N=C/c1c(O)ccc2ccccc12)c1cccnc1,inactive
9,COc1cccc(/C=N\NC(=O)c2ccc(C)nc2)c1,inactive
10,CC(CN1CCCCC1)OC(=O)c1ccc2c(c1)OCO2 (centres undefined),inactive
11,N=C1S/C(=C\c2ccccc2)C(=O)N1c1ccc(F)cc1,inactive
12,CN(C)S(=O)(=O)c1cccc(NC(=O)c2n[nH]c(=O)c3ccccc23)c1,inactive
13,Cc1c(NC(=O)c2cc(-c3cccs3)nc3ccccc23)c(=O)n(-c2ccccc2)n1C,inactive
14,O=[N+]([O-])c1cccc(-c2ccc(/C=N/Nc3nc(N4CCCCC4)nc(N4CCCCC4)n3)o2)c1,inactive
15,Cc1ccc(-c2cc(C(=O)N/N=C/C=C/c3ccco3)c3ccccc3n2)cc1C,inactive
16,CCOc1ccc(-c2cc(C(=O)N/N=C/c3ccc(O)cc3)c3ccccc3n2)cc1,inactive
17,O=C(COC(=O)c1ccc(S(=O)(=O)NCc2ccco2)cc1)Nc1ccc(Cl)cn1,inactive
18,CCOC(=O)/C=C(\C)Sc1cc(=O)oc2ccccc12,inactive
19,COc1ccc([C@H]2N[C@]3(CCCN(Cc4ccco4)C3=O)[C@H]3C(=O)N(Cc4ccccc4)C(=O)[C@@H]23)cc1,inactive
20,Cc1ccc(NC(=O)NNS(=O)(=O)c2ccc(Br)cc2)cc1,inactive
21,CCN(Cc1ccncc1)C(=O)CCc1ccccc1,inactive
22,Cc1c(/C(O)=C2/C(=O)C(=O)N(CCN3CCOCC3)C2c2ccccn2)cnn1-c1ccccc1 (centres undefined),inactive
23,COC(=O)CCCC[C@@H]1SC[C@@H](NC(=O)OC)[C@@H]1NC(=O)OC,inactive
24,CN=C1S/C(=C\c2ccc(O)c(Br)c2)C(=O)N1C,inactive
25,C#CCN(C[C@@H]1[C@@H](OC(=O)NCC2CCCCC2)[C@@H](OC(=O)NCC2CCCCC2)Cn2c(=O)ccc(=O)n21)S(=O)(=O)c1ccc(C)cc1,inactive
26,O=C(NOCc1ccccc1)c1ccc(Cl)cc1Cl,inactive

row,SMILES,outcome
1,S=C(NCC1CCCCC1)Nc1ccc(Oc2ccccc2)cc1,inactive
2,CCN(CC(=O)NCc1ccc(F)cc1)CC(=O)Nc1cc(S(=O)(=O)N(C)C)ccc1C,inactive
3,COc1ccc(C(=O)CN(CCC(=O)O)S(=O)(=O)c2ccc([N+](=O)[O-])cc2)cc1,inactive
4,O=C(Nc1ccc(N2CCOCC2)cc1)c1cn2ccccc2n1,inactive
5,Cc1sc2ncnc(N3CCC(C(=O)Nc4ccccc4C(C)(C)C)CC3)c2c1C,inactive
6,C=CCn1c(O)c(N=NC(=S)Nc2ccccc2C)c2cc(S(=O)(=O)N3CCOCC3)ccc21,inactive
7,Cc1cccc(NC(=S)N=Nc2c(O)n(C)c3ccc(S(=O)(=O)N4CCOCC4)cc23)c1,inactive
8,CN1C(=O)C(CC(=O)NC2CCCCC2)SC1=Nc1ccccc1 (centres undefined),inactive
9,COc1ccc(-c2ccc3c(c2)S(=O)(=O)c2cccc(C(=O)NCc4cc(C)oc4C(F)(F)F)c2C3=O)cc1OC,inactive
10,Cc1ccc(C(=O)Nc2cccc(C(F)(F)F)c2)cc1NC(=O)c1ccno1,inactive
11,COc1cccc(C(=O)Nc2nc3ccccc3[nH]2)c1,inactive
12,CCOc1ccc(/C=N/Nc2cc(N3CCOCC3)ncn2)c(O)c1,inactive
13,Cn1cccc1CC(=O)NNC(=S)Nc1ccccc1Cl,inactive
14,COC(=O)C1=C(C)N(CCCC(=O)O)C(=O)NC1c1cccc(Cl)c1Cl (centres undefined),inactive
15,COc1cc2cc(C(=O)N3CCN(c4ccccc4OC)CC3)[nH]c2cc1OC,inactive
16,O=C(Nc1cccc(C(=O)O)c1)Nc1ccccc1Cl,inactive
17,CCN(C(=O)c1cccc(NC(=O)c2ccccc2)c1)C1CCCCC1,inactive
18,N=c1c(-c2nc3ccccc3[nH]2)cc(C(=O)c2cccs2)nn1-c1ccccc1,inactive
19,CCCCCC(=O)N1CCN(c2ccc(C(C)=O)cc2F)CC1,inactive
20,Cc1ccc(-c2csc(=Nc3cccnc3)n2CCCn2ccnc2)cc1C,inactive
21,COc1cc(/C=C(\C#N)c2ccccn2)ccc1OCc1ccccc1Cl,inactive
22,Cc1cc(/C=C2\Cc3ccccc3C2=O)c(C)n1-c1ccccc1,inactive
23,CCCCNC(=S)Nc1ccc([N+](=O)[O-])cc1,inactive
24,CC(=O)NC(CCS(C)(=O)=O)C(=O)Nc1ccc(Cl)c(Cl)c1 (centres undefined),inactive
25,C=C1C(=O)C2=CC1CCC(=O)C1(C)CCC(OC(C)=O)C(C)(C)C1CC2O (centres undefined),inactive
26,O=C(NCC1CCOCC1)c1ccc(OC2CCN(Cc3ccccn3)CC2)cc1,inactive

row,SMILES,outcome
1,CCc1ccc(/C=N/NC(=O)c2ccccn2)cc1,inactive
2,Cc1ccsc1-c1nc(CSCC(=O)N2CCN(c3ccccc3)CC2)c(C)o1,inactive
3,CCCSc1nc2cc(S(=O)(=O)N3CCOCC3)ccc2n1CC,inactive
4,CC(C)OCCCNC(=O)C1CCC(CNS(=O)(=O)c2ccccc2)CC1 (centres undefined),inactive
5,NC1=NC(=O)NC1(c1ccccc1)c1ccccc1,inactive
6,Cc1cc(=S)[nH]c2ccccc12,inactive
7,CCOCCCn1c(=S)[nH]c2ncccc2c1=O,inactive
8,C=CCn1c(O)c(N=NC(=S)Nc2cccc(C)c2)c2ccccc21,inactive
9,Cn1nc(-c2ccc(N3CCOCC3)c(NS(=O)(=O)c3ccccc3)c2)c2ccccc2c1=O,inactive
10,COc1cccc(/C=N/Nc2nc3ccccc3[nH]2)c1O,inactive
11,CCN(CC)c1ccc(/C=N/NC(=O)c2ccc3nc[nH]c3c2)c(O)c1,inactive
12,C(=N\Nc1nc2ccccc2[nH]1)/c1cccc2nccnc12,inactive
13,CCN(CC)S(=O)(=O)c1ccc(N/N=C/c2ccc(O)cc2O)nc1,inactive
14,Cc1ccc(/C=C/c2nc3ccccc3c(=O)[nH]2)cc1,inactive
15,CCN(CC)c1ccc(NC(=O)c2cccc(F)c2)c(C)c1,inactive
16,Cc1cc(C)cc(C(=O)NCCC(=O)NCc2cc(=O)n(C)c(=O)n2C)c1,inactive
17,O=C(CSc1nnc(-c2cccc(S(=O)(=O)N3CCOCC3)c2)n1C1CCCCCC1)NCc1ccccc1,inactive
18,CN(C)CC(C)(C)CNS(=O)(=O)c1ccc(OC(F)(F)F)cc1,inactive
19,COc1ccc2[nH]c3c(=O)n(CCCCC(=O)N4CCC(C(N)=O)CC4)c(=S)[nH]c3c2c1,inactive
20,COc1ccc2cc(C(N)=O)/c(=N\NC(=O)c3ccccc3)oc2c1,inactive
21,CN(C)/C=C/C(=O)c1ccc2noc(-c3ccccc3)c2c1,inactive
22,N#Cc1c(NC(=O)CCCC(=O)O)sc2c1CCCCC2,inactive
23,CC(C)[C@H](N[C@@H](C)c1ccccc1)c1c(O)ccc2ccccc12,inactive
24,CC(=O)c1c(C)[nH]c(C(=O)Nc2ccc(C)cn2)c1C,inactive
25,COc1ccc(Nc2oc(COc3ccccc3OC)nc2C#N)cc1,inactive
26,COc1cc2nc(NC(=O)c3ccco3)sc(=O)c2cc1OC,inactive
